Data from PubChem BioAssay AID1159580 (chemical genetic matrix, 2015).
The campaign covered roughly 5,500 compounds. About 2,000 (36%) were called active. Inconclusive results (about 18%) are left out. Cut-off read from the data, not from the text of the source: active = normalized growth mostly below about 0.91 (no sharp cut-off); inconclusive = no clear call, values can overlap the other calls; inactive = mostly above about 0.92. Some of the results follow.

Test: chemical genetic growth profiling, strain panel (AID 1159580);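 note: tested at 20 µM; growth read once vehicle control cultures reached saturation at 30 °C; 1 = growth at the plate median or of vehicle wells; lower values mean less growth of the strain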
Settings: growth OD

Measured: normalized growth

CC(C)C1CCC(C(=O)N[C@@H](Cc2ccccc2)C(=O)O)CC1 (some centres not stated)
inactive: S. cerevisiae deletion strains, locus YJR075W, strain HOC1, active compounds read low 0.992 | S. cerevisiae deletion strains, locus YKL009W, strain mrt4, active compounds read low 0.963 | S. cerevisiae deletion strains, locus YKL068W, active compounds read low 1 | S. cerevisiae deletion strains, locus YKL085W, strain MDH1 (second series), active compounds read low 1 | S. cerevisiae deletion strains, locus YKL085W, strain MDH1, active compounds read low 1 | S. cerevisiae deletion strains, locus YKL160W, strain elf1, active compounds read low 0.971 | S. cerevisiae deletion strains, locus YKL190W, strain CNB1, active compounds read low 0.976 | S. cerevisiae deletion strains, locus YKR001C, strain vps1, active compounds read low 1.04 | S. cerevisiae deletion strains, locus YKR026C, strain gcn3, active compounds read low 0.974 | S. cerevisiae deletion strains, locus YKR091W, strain srl3, active compounds read low 0.978 | S. cerevisiae deletion strains, locus YLL001W, strain dnm1, active compounds read low 0.957 | S. cerevisiae deletion strains, locus YLL026W, active compounds read low 0.981 | S. cerevisiae deletion strains, locus YLL041C, strain sdh2, active compounds read low 0.961 | S. cerevisiae deletion strains, locus YLR027C, strain aat2, active compounds read low 0.985 | S. cerevisiae deletion strains, locus YLR039C, strain RIC1, active compounds read low 0.969 | S. cerevisiae deletion strains, locus YLR058C, strain SHM2, active compounds read low 1 | S. cerevisiae deletion strains, locus YLR102C, strain apc9, active compounds read low 0.999 | S. cerevisiae deletion strains, locus YLR113W, strain HOG1, active compounds read low 1.02 | S. cerevisiae deletion strains, locus YLR221C, strain rsa3, active compounds read low 0.987 | S. cerevisiae deletion strains, locus YLR258W, strain gsy2, active compounds read low 0.987 | S. cerevisiae deletion strains, locus YLR262C, strain YPT6 (second series), active compounds read low 0.955 | S. cerevisiae deletion strains, locus YLR262C, strain YPT6, active compounds read low 0.964 | S. cerevisiae deletion strains, locus YLR268W, strain sec22, active compounds read low 1.01 | S. cerevisiae deletion strains, locus YLR320W, strain mms22, active compounds read low 0.979 | S. cerevisiae deletion strains, locus YLR330W, strain CHS5, active compounds read low 1 | S. cerevisiae deletion strains, locus YLR342W, strain FKS1 (second series), active compounds read low 0.965 | S. cerevisiae deletion strains, locus YLR342W, strain FKS1, active compounds read low 0.979 | S. cerevisiae deletion strains, locus YLR357W, strain rsc2, active compounds read low 0.971 | S. cerevisiae deletion strains, locus YLR370C, strain arc18, active compounds read low 0.959 | S. cerevisiae deletion strains, locus YLR371W, strain rom2, active compounds read low 1.01 | S. cerevisiae deletion strains, locus YLR384C, strain iki3, active compounds read low 0.965 | S. cerevisiae deletion strains, locus YLR418C, strain cdc73, active compounds read low 1.05 | S. cerevisiae deletion strains, locus YML016C, strain PPZ1, active compounds read low 1 | S. cerevisiae deletion strains, locus YML032C, strain rad52, active compounds read low 1.02 | S. cerevisiae deletion strains, locus YML120C, strain ndi1, active compounds read low 0.97 | S. cerevisiae deletion strains, locus YML124C, strain tub3, active compounds read low 1.02 | S. cerevisiae deletion strains, locus YMR058W, strain fet3, active compounds read low 0.98 | S. cerevisiae deletion strains, locus YMR078C, strain ctf18, active compounds read low 1.02 | S. cerevisiae deletion strains, locus YMR125W, strain sto1, active compounds read low 0.966 | S. cerevisiae deletion strains, locus YMR129W, active compounds read low 0.977 | S. cerevisiae deletion strains, locus YMR205C, strain PFK2, active compounds read low 0.967 | S. cerevisiae deletion strains, locus YMR223W, strain ubp8, active compounds read low 1.02 | S. cerevisiae deletion strains, locus YMR231W, strain pep5, active compounds read low 0.971 | S. cerevisiae deletion strains, locus YMR263W, strain SAP30, active compounds read low 0.974 | S. cerevisiae deletion strains, locus YMR307W, strain GAS1, active compounds read low 0.998 | S. cerevisiae deletion strains, locus YNL067W, strain RPL9B, active compounds read low 0.999 | S. cerevisiae deletion strains, locus YNL071W, strain lat1, active compounds read low 0.979 | S. cerevisiae deletion strains, locus YNL128W, strain TEP1, active compounds read low 0.971 | S. cerevisiae deletion strains, locus YNL153C, strain GIM3, active compounds read low 1 | S. cerevisiae deletion strains, locus YNL183C, strain NPR1, active compounds read low 0.955 | S. cerevisiae deletion strains, locus YNL209W, strain ssb2, active compounds read low 0.963 | S. cerevisiae deletion strains, locus YNL233W, strain BNI4, active compounds read low 1.01 | S. cerevisiae deletion strains, locus YNL248C, strain rpa49, active compounds read low 0.976 | S. cerevisiae deletion strains, locus YNL250W, strain rad50, active compounds read low 1.01 | S. cerevisiae deletion strains, locus YNL271C, strain bni1, active compounds read low 1.01 | S. cerevisiae deletion strains, locus YNL298W, strain CLA4, active compounds read low 1.01 | S. cerevisiae deletion strains, locus YNL307C, strain MCK1, active compounds read low 1.03 | S. cerevisiae deletion strains, locus YNL322C, strain KRE1 (second series), active compounds read low 0.992 | S. cerevisiae deletion strains, locus YNL322C, strain KRE1, active compounds read low 0.998 | S. cerevisiae deletion strains, locus YNR049C, strain mso1, active compounds read low 0.975 | S. cerevisiae deletion strains, locus YNR052C, strain pop2, active compounds read low 1.01 | S. cerevisiae deletion strains, locus YOL006C, strain TOP1, active compounds read low 1.03 | S. cerevisiae deletion strains, locus YOL012C, strain htz1 1.07 | S. cerevisiae deletion strains, locus YOL147C, strain pex11, active compounds read low 1.02 | S. cerevisiae deletion strains, locus YOR001W, strain rrp6, active compounds read low 0.967 | S. cerevisiae deletion strains, locus YOR061W, strain CKA2, active compounds read low 1 | S. cerevisiae deletion strains, locus YOR069W, strain VPS5, active compounds read low 0.994 | S. cerevisiae deletion strains, locus YOR070C, strain gyp1, active compounds read low 0.974 | S. cerevisiae deletion strains, locus YOR080W, strain dia2, active compounds read low 0.977 | S. cerevisiae deletion strains, locus YOR083W, strain WHI5, active compounds read low 0.984 | S. cerevisiae deletion strains, locus YOR106W, strain vam3, active compounds read low 0.981 | S. cerevisiae deletion strains, locus YOR136W, strain idh2, active compounds read low 1.02 | S. cerevisiae deletion strains, locus YOR144C, strain elg1, active compounds read low 1.01 | S. cerevisiae deletion strains, locus YOR184W, strain ser1, active compounds read low 1 | S. cerevisiae deletion strains, locus YOR231W, strain MKK1, active compounds read low 0.966 | S. cerevisiae deletion strains, locus YOR265W, strain rbl2, active compounds read low 0.975 | S. cerevisiae deletion strains, locus YOR270C, strain vph1, active compounds read low 0.949 | S. cerevisiae deletion strains, locus YOR290C, strain snf2, active compounds read low 0.962 | S. cerevisiae deletion strains, locus YOR316C, strain cot1, active compounds read low 1 | S. cerevisiae deletion strains, locus YPL051W, strain arl3, active compounds read low 0.976 | S. cerevisiae deletion strains, locus YPL055C, strain LGE1, active compounds read low 0.996 | S. cerevisiae deletion strains, locus YPL078C, strain atp4, active compounds read low 0.974 | S. cerevisiae deletion strains, locus YPL106C, strain sse1, active compounds read low 0.96 | S. cerevisiae deletion strains, locus YPL240C, strain hsp82, active compounds read low 0.981 | S. cerevisiae deletion strains, locus YPL241C, strain CIN2, active compounds read low 0.983 | S. cerevisiae deletion strains, locus YPL256C, strain CLN2, active compounds read low 0.982 | S. cerevisiae deletion strains, locus YPR119W, strain clb2, active compounds read low 1.01 | S. cerevisiae deletion strains, locus YPR141C, strain kar3, active compounds read low 1.02 | S. cerevisiae deletion strains, locus YPR163C, strain tif3, active compounds read low 1.02 | S. cerevisiae deletion strains, locus YPR167C, strain met16, active compounds read low 1.01 | S. cerevisiae deletion strains, strain wtn01, active compounds read low 1 | S. cerevisiae strains, strain wild type, active compounds read low 0.986
